Source: PubChem BioAssay
A number with no mark means an inactive call. The source made the active and inactive calls.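 Rule for the calls: active = inhibition above the hit cutoff set in the earlier primary screen (cut at about 27% in these data); inactive = the rest.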

The compounds below were run against Protein phosphatase methylesterase 1 (Homo sapiens) (UniProt Q9Y570) (assay: human PME-1 methylesterase inhibition confirmation – biochemical, fluorescence polarization, FP-Rh probe, triplicate (AID 2171;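 note: 0% = enzyme with DMSO and 100% = wells lacking PME-1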)). Settings: recombinant PME-1, FP-Rh probe fluorescence polarization; at 5.9 µM; hits give high values.
Protein phosphatase methylesterase 1 (Homo sapiens), sequence (Q9Y570 whole entry, looked up): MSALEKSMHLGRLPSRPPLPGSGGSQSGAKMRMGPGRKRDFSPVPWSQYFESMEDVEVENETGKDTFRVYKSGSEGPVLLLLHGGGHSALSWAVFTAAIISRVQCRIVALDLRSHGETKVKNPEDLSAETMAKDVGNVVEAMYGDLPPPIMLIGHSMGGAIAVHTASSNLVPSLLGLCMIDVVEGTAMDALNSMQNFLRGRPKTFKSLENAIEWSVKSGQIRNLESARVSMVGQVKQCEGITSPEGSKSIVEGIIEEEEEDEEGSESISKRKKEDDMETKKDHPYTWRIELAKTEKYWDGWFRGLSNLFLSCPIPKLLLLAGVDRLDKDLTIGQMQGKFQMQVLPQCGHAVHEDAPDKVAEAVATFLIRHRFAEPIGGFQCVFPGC

Row | SMILES | inhibition
1 | Cc1ccc(-n2[nH]c(C)c(/C=N/Nc3ccc([N+](=O)[O-])cc3[N+](=O)[O-])c2=O)cc1C | 33.5% (active)
2 | O=c1[nH]c(C2CCCN(S(=O)(=O)c3ccccc3)C2)nc2c1nnn2Cc1ccccc1 (stereo not given) | 22.6%
3 | COc1cccc(-c2nnc(Nc3nc4c(F)cccc4s3)o2)c1 | 46.2% (active)
4 | CC(C)c1ccc2[nH]c(O)c(N=NC(=O)c3ccc(CSc4nncn4C)cc3)c2c1 | 104% (active)
5 | COc1cc2c(C#N)c(N3CCc4ccccc4C3)nc(N)c2c(N)n1 | 32.4% (active)
6 | COc1ccc(NC(=O)Nc2cccc([N+](=O)[O-])c2)cc1Cl | 2.05%
7 | CCN(CC)c1ccc(/C=N/NC(=O)c2cccc(S(=O)(=O)Nc3ccccc3OC)c2)c(O)c1 | 25.8%
8 | Cc1cc(N)ccc1-n1c(C)ccc1C | 6.22%
9 | Fc1cccc2sc(Nc3nc4cc5c(cc4s3)OCO5)nc12 | 76.3% (active)
10 | Cc1[nH]c2ccccc2c1/C=C/c1nc2ccccc2c(=O)n1CCO | 68.3% (active)
11 | COc1ccc(/C=N/NC(=O)c2cc3c(OC)ccc(OC)c3[nH]2)cc1O | 37.8% (active)
12 | COc1ccc2noc3c2c1C(=O)c1ccccc1-3 | 22.2%
13 | CC1=CC(C)(C)N2C(=O)C(=Nc3ccc(O)cc3)c3cccc1c32 | 4.13%
14 | S=C(NCc1ccccc1)NCc1cccc(CNC(=S)NCc2ccccc2)c1 | 3.07%
15 | CCCCN(CCCC)CCNC(=O)c1cn(C)c2ccc(S(=O)(=O)N(C)C3CCCCC3)cc2c1=O | 58.5% (active)
16 | CCn1c(CSc2nnc3ccccn23)nc2cc(C(=O)O)ccc21 | 59% (active)
17 | Cc1cccnc1Nc1nc(-c2ccc(O)c(O)c2)cs1 | 14.8%
18 | CCOc1ccc(/C=C2\SC(=S)N(C(C(=O)O)c3ccccc3)C2=O)cc1OC (stereo not given) | 43.8% (active)
19 | O=C(O)c1ccc(N/N=C/c2ccc(OC(=O)c3cccc(Cl)c3)cc2)cc1 | 37% (active)
20 | CCO[C@@H]1OC(C(=O)N2CCN(Cc3ccccc3)CC2)=C[C@H](c2cn(C(C)=O)c3ccccc23)[C@H]1CCCO | 75.4% (active)

Row | SMILES | inhibition
21 | COc1ccc2nc(N3C(=O)/C(=C/c4ccccc4)NC3=S)sc2c1 | 43.3% (active)
22 | O=C1Nc2ccc(Br)cc2C12NNc1ccccc1O2 (stereo not given) | 38.5% (active)
23 | COC(=O)c1ccc(NC(=O)Nc2ccc(OC)cc2)cc1 | 23.2%
24 | N#CCSc1nc2c(cc1C#N)CCCCCC2 | 22.3%
25 | N#Cc1c(N)n(CCOC(=O)c2cccc([N+](=O)[O-])c2)c2nc3ccccc3nc12 | 19.5%
26 | N#C/C(N=Nc1ccccc1O)=N\Nc1ccccc1O | 53.1% (active)
27 | N#CC(C#N)=NNc1ccc(S(=O)(=O)N2CCCCC2)cc1 | 14.8%
28 | CCc1cccc(CC)c1NC(=O)COc1ccccc1C(=O)c1cc(C#N)c(=O)n(C2CCCCC2)c1 | 35.9% (active)
29 | CC(C)N=c1cc2n(-c3ccc(Cl)cc3)c3ccccc3nc-2cc1Nc1ccc(Cl)cc1 | 17.7%
30 | COc1ccc(Nc2ncnc3sc(-c4ccccc4)cc23)cc1OC | 6.82%
31 | Fc1cc(F)c2nc(Nc3nc4cc5c(cc4s3)OCO5)sc2c1 | 29.5% (active)
32 | O=C1NC(=S)/C(=C\c2ccc(-c3ccccc3Cl)o2)S1 | 33.2% (active)
33 | O=C(Nc1cccc(C(F)(F)F)c1)c1ccc2nc(-c3ccco3)c(-c3ccco3)nc2c1 | -3.36%
34 | O=S(=O)(c1ccc(-c2csc(Nc3ccc(Br)cc3)n2)cc1)N1CCCC1 | 16.5%
35 | O=c1[nH]c(C2CCN(S(=O)(=O)c3ccc(C(F)(F)F)cc3)CC2)nc2c1nnn2Cc1ccc(F)cc1 | 79.1% (active)
36 | N#CCC(=O)c1ccccc1Oc1ccc(Cl)cc1 | 13.4%
37 | N#CC1=C(N)C(C#N)(C#N)C(c2ccncc2)C2CN(C(=O)OCc3ccccc3)CC=C12 (stereo not given) | 28.3% (active)
38 | CCCOc1ccc([C@@H]2C3CN(C(=O)OCC)CC=C3C(C#N)=C(N)C2(C#N)C#N)cc1OC (stereo not given in full) | 53.6% (active)
39 | O=C(N/N=C/c1ccc(O)c(O)c1)c1ccc(CSc2cccc3cccnc23)cc1 | -3.59%
40 | CCN(CC)c1ccc(S(=O)(=O)N2CCOCC2)cc1NC(=O)CN1CCN(Cc2ccccc2)CC1 | 72.3% (active)
